LMP1 NFkB inh – EBV LMP1-driven NF-kappaB luciferase reporter inhibitors, primary screen, cell-based, luminescence, single point. LMP1-induced NF-kappaB luciferase reporter cells. inhibition, % at 12.5 µM. 350,000 compounds, 0.69% hits; in the data active means inhibition above about 41%;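 further: 0% = neutral control wells and 100% = reference inhibitor control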
HIF-2a inh – HIF-2a reporter inhibitors, primary screen, luminescence, 786-0 RCC cells; 360,000 compounds, 0.72% hits; 786-0 RCC cells HIF-2a reporter, luciferase luminescence, overnight; AID 624352, 2012; inhibition, % at 18.8 µM;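 active means inhibition of the luminescence signal of 40% or more relative to plate controls, in a single-dose primary screen at 18.75 µM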
Shn3 3UTR inh – reduction of Shn3 3'UTR firefly luciferase signal, primary screen, Schnurri-3 inhibitor project, cell-based, Clone20 osteoblasts, set 2; AID 588674, 2011; inhibition, % at 12.5 µM; 360,000 compounds, 0.52% hits; Clone20 osteoblast Shn3 3'UTR firefly luciferase, 24 h;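 active means mean inhibition of at least 75% with every replicate also reaching 75%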;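 further: 0% = median of neutral control wells and 100% = pilot-screen positive control compound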
Peg3 prom inh – Peg3 promoter-driven luciferase inhibitors, primary screen, cell-based, HeLa, luciferase luminescence | HeLa PEG-Prom luciferase reporter, overnight | inhibition, % at 20 µM | 360,000 compounds, 1.7% hits;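 active means inhibition of at least 50% at 20 µM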
KKLEB cytotox – cytotoxicity in KKLEB CF airway cells, primary screen, cytotoxicity control for CF NF-kB inhibitor project, cell-based, uHTS, fluorescence assay plates; KKLEB CF airway cells viability, ATPlite luminescence, overnight; active compounds read low; cells stimulated with P. aeruginosa culture filtrate; 360,000 compounds, 0.36% hits; activity change (cytotoxicity), % at 5 µM; AID 602141, 2011;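 active means corrected activity change at or below -50% at 5 µM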
CF NFkB block – inhibitors of PAF-induced NF-kB signaling, primary screen, cell-based, GFP fluorescence, uHTS; 360,000 compounds, 0.86% hits; AID 588850, 2011; KKLEB NF-kB-GFP reporter, GFP fluorescence overnight; inhibition, % at 5 µM;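 active means at least 50% inhibition at 5 µM, scaled per plate between neutral and stimulator controls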;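 further: PAF is a Pseudomonas aeruginosa culture filtrate used as stimulus; plate controls were PAF-stimulated DMSO wells for no effect and unstimulated DMSO wells for full effect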
Active calls of the source: *; / = no result shown. This is a sample that favours compounds with a hit; in the whole collection about 2.9% have one here.

SMILES	LMP1 NFkB inh	HIF-2a inh	Shn3 3UTR inh	Peg3 prom inh	KKLEB cytotox	CF NFkB block
CN(CC(=O)Nc1ccccc1Br)C(=O)COc1cccc2c1OC(C)(C)C2	13.4	7.1	-2.4	-5.4	4.1	-7.8
CNc1c(NS(=O)(=O)c2ccc3c(c2)CCCC3)c(=O)oc2ccccc12	-0.7	7.4	-0.5	14.0	12.8	-9.2
CCOc1ccccc1-c1nc(CN2CCCN(C(=O)c3ccco3)CC2)c(C)o1	-5.5	13.3	19.9	-1.6	6.2	-11.3
NC(=O)c1ccc(N2CCNC(=O)C2)c([N+](=O)[O-])c1	4.9	8.4	-4.6	-0.3	-20.1	10.1
CC(=O)N1N=C(c2ccco2)CC1c1cccs1 (centres undefined)	-12.2	-1.3	-12.3	1.6	-2.4	-0.4
CC(C)N(C(=O)[C@H]1C[C@H](CC(=O)NCCCN(C)C)C(=O)N2CCc3c([nH]c4cc(-c5ccco5)ccc34)[C@]12C)C(C)C	-4.6	-30.4	-26.2	90.8*	-15.3	39.6
COc1ccc(C2CC(c3cccs3)=NN2C(=O)c2ccccc2)cc1OC (centres undefined)	-13.6	9.8	4.2	8.1	5.3	2.3
Cc1ccc(S(=O)(=O)c2cn(C)c3cc(N4CCN(C)CC4)c(F)cc3c2=O)c(C)c1	4.0	18.0	6.7	75.5*	-12.5	5.1
CC(C)NC(=O)N(C)C[C@H]1Oc2c(NC(=O)Nc3ccc4c(c3)OCO4)cccc2C(=O)N([C@H](C)CO)C[C@@H]1C	82.9*	-19.4	-3.4	-5.4	8.2	-0.6
CSc1ccccc1NC(=O)CN1CCCCC1C (centres undefined)	54.9*	12.4	-0.1	14.8	0.5	-14.2
N#Cc1c(-c2ccc(F)cc2)cc(-c2cccnc2)nc1N	5.0	8.2	23.7	53.5*	-36.3	4.3
CC(C)N(C)S(=O)(=O)c1ccc(NC(=O)C2=COCCO2)cc1	-8.2	-107.6	-33.6	-83.3	20.1	-16.2
CCc1[nH]nc(C(=O)NC2CCCN(Cc3ccccc3F)C2)c1C (centres undefined)	5.6	-1.4	5.3	3.7	8.1	1.8
CC(NC(=O)c1ccc(NC(=O)CC2SC(N3CCCC3)=NC2=O)cc1)c1ccc(S(N)(=O)=O)cc1 (centres undefined)	-7.3	5.8	-20.2	7.8	-0.8	11.2
Cc1ccnc(NC(c2cccnc2)c2ccc3cccnc3c2O)c1 (centres undefined)	4.1	17.7	35.3	9.4	-3.1	0.0
O=C(Nc1ccc(F)cc1)Nc1nnc(-c2ccncc2)s1	-7.9	-43.3	-5.5	-13.0	-47.7	84.6*
CC(=O)Nc1ccc(N/C(N)=N/c2nc(C)cc(C)n2)cc1	-12.3	23.5	-3.2	37.6	12.6	-15.0
O=C(O/C(=C/c1ccccc1)C(F)(F)F)c1ccccc1	7.8	11.1	1.4	5.6	-12.0	31.6
O=C(Cc1ccccc1)NNc1c2ccccc2nc2ccccc12	0.9	7.1	9.5	10.5	-1.5	-44.7
CC(Nc1ccccc1CO)C(=O)Nc1cccc(Cl)c1Cl (centres undefined)	67.8*	35.0	3.5	52.0*	-8.9	19.7
CC(C)N(CC(=O)Nc1ccc(Cl)cc1C(F)(F)F)C(=O)CCl	-21.0	18.2	-94.5	64.9*	-19.9	2.3
CCCCCCN1C[C@@H](n2cc(COC(=O)c3ccccc3)nn2)[C@H](O)C[C@@H]1c1ccccc1	9.0	-4.1	-4.1	65.0*	3.3	19.9
Cc1cc(C(=O)COC(=O)c2ccc[nH]c2=O)c(C)n1-c1ccccc1	47.0*	43.8*	16.1	-12.8	-10.8	-1.6
O=C(CCN1CCN(S(=O)(=O)c2cccc([N+](=O)[O-])c2)CC1)Nc1ccccc1F	4.9	13.2	-13.3	-6.0	-0.1	10.5
CCOc1ccc2c(c1)C(C)=CC(C)(C)N2S(=O)(=O)c1ccc(C)cc1	20.5	39.2	78.5	19.9	-21.8	60.9*
SMILES	LMP1 NFkB inh	HIF-2a inh	Shn3 3UTR inh	Peg3 prom inh	KKLEB cytotox	CF NFkB block
N#Cc1c(NC(=O)/C=C/C(=O)O)sc2c1CCN(Cc1ccccc1)C2	2.2	8.8	-13.5	8.2	8.5	-7.1
Cc1ccccc1CC(=O)N1CCCc2ccccc21	-5.1	12.3	7.2	16.4	0.6	-13.4
CC(=O)N(C)c1ccc(OCC(O)Cn2c(C)nc3ccccc32)cc1 (centres undefined)	6.6	16.1	70.6	9.8	-7.2	-14.7
CC(C)(C)c1ccc(CN2C(=O)CSC2=O)cc1	8.7	19.2	16.7	8.3	-7.8	7.6
Cc1ccc(-c2nnn3c2nc(Cl)c2ccccc23)cc1	-5.8	-93.6	-10.4	-10.2	-0.1	12.0
CCc1ccc(C(O)(CC(C)C)C(CN2CCOCC2)c2ccccc2)cc1 (centres undefined)	4.2	13.7	14.1	53.9*	7.6	2.3
COc1ccc(CCNCc2ccc(-c3ccccc3)cc2)cc1OC	4.7	9.5	-3.7	86.7*	-8.6	11.2
O=C(COc1ccc(S(=O)(=O)N2CCOCC2)cc1)Nc1cccc([N+](=O)[O-])c1	-0.7	8.8	4.4	-4.0	-10.1	2.5
COc1ccc(NC(=O)Nc2nc(C(N)CC(C)C)cs2)cc1 (centres undefined)	/	15.3	4.3	11.3	9.9	2.1
O=C1C=C(C2CCCCC2)C(=O)c2ccccc21	-8.7	0.6	-40.0	11.5	18.3	71.1*
COc1cccc(N2CCN(C(=O)c3ccc(Cl)c(NC4=NC5CS(=O)(=O)CC5S4)c3)CC2)c1 (centres undefined)	-3.0	7.6	-33.9	-5.2	12.7	-9.6
COc1cc(Br)cc(/C=N/NC(=O)Cc2ccc(C(F)(F)F)cc2[N+](=O)[O-])c1O	21.0	18.2	20.4	54.3*	6.3	-5.1
COC(=O)c1ccc2nc(C)cc(Nc3ccccc3C)c2c1	14.7	-4.0	10.1	1.4	-9.7	-21.0
CCOc1ccc(NC(=O)CN(C)C(=O)C(C)Oc2ccc(Cl)cc2)cc1OCC (centres undefined)	-1.5	7.9	8.0	1.5	1.7	-14.0
CCc1ccc(-c2nc(CSCC(=O)N3CCN(c4ccccn4)CC3)c(C)o2)cc1	4.2	57.7*	18.5	44.7	10.4	-21.9
Cc1ccc(Nc2c(-c3ccccn3)nc3cccc(C)n23)cc1	27.1	28.8	89.8*	34.9	-35.1	24.3
O=C(CCN1C(=O)/C(=C/c2ccccc2F)SC1=S)N[C@@H](CO)Cc1ccccc1	4.6	8.1	-45.6	68.2*	-0.8	16.1
OCCC1CN(Cc2cccn2-c2ncccn2)CCN1C1CCCC1 (centres undefined)	7.9	12.5	13.4	-0.4	2.2	6.5
O=C1/C(=C\c2cc(Br)cc(Br)c2O)SC(=S)N1Cc1ccccc1	34.1	1.9	13.2	72.5*	-45.3	26.1
